Source: PubChem BioAssay
GAA850 FXN act: frataxin GAA850 promoter activation; 360,000 compounds, 0.56% hits; HEK293 lucGAA850 FXN promoter luciferase reporter, 24 h; percent of 10 µM SAHA response; activation, % at 6 µM;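 active means activation above the average of all compounds screened plus 3 SD, cutoff fixed separately per campaign, cut at about 7.5% in these data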;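 further: 0% = DMSO wells and 100% = 10 µM SAHA wells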
HSF1 inh: HSF1 inhibition | NIH3T3-HGL HSE-luciferase, MG132-induced, luminescence 8 h; hits give low values | 300,000 compounds, 0.77% hits | activity change, negative = inhibition, % at 7.5 µM (by protocol);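 active means more than half of replicate wells show activity change below -50%, luminescence cut by over half; inconclusive means some wells, but at most half, below -50%; inactive means no replicate well below -50%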;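 further: luciferase reports HSF-1 transcriptional activity via heat shock element; 0% = median of DMSO wells and -100% = zero luminescence signal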
PG9 binder: binds the HIV-1 gp120 antibody PG9; TR-FRET gp120-PG9 antibody binding; inhibition, % at 6.7 µM; 360,000 compounds, 0.43% hits; in the data active means inhibition above about 8.5%
AI-2 QS mod: modulators of Vibrio harveyi AI-2 quorum sensing system. Vibrio harveyi JMH597 AI-2 luminescence/OD600 ratio, 9 h; hits give low values; strain lacks LuxN and CqsS sensors; 0 = neutral-control median. activity change, % at 7.5 µM. 300,000 compounds, 0.4% hits. AID 2094; in the data active means activity change below about -75%, passing the limit was not always enough; inconclusive means no clear call, values can overlap the other calls;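 further: luminescence divided by OD600 gain over 9 h not by final OD600 alone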
HSP90 refold inh: HSP90 refolding inhibition in rabbit reticulocyte lysate; AID 1789; luciferase refolding luminescence, 3 h; inhibition, % at 5.6 µM; 290,000 compounds, 0.91% hits;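 active means inhibition above the screen-wide mean plus 3 SD, computed separately per campaign, cut at about 16% in these data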;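 further: 0% = DMSO wells and 100% = 60 µM geldanamycin wells; inhibitors lower the luminescence because luciferase stays unfolded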
SMARCA2 activ: SMARCA2 function activation, primary screen | activation, % at 9.1 µM | MG213 cells, MMTV-luciferase reporter, dexamethasone, overnight | 370,000 compounds, 1% hits | AID 652017; in the data active means activation above about 7.8%;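 further: 0% = vehicle wells and 100% = reference activator wells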
GAA30 FXN cntr: counter-screen for GAA850 frataxin promoter activators: GAA30 promoter activation. shares compounds with GAA850 FXN act. HEK293 lucGAA30 FXN promoter luciferase, 24 h; DMSO = 0%, 5 µM ipriflavone = 100%. activation, % at 6 µM. 1,900 compounds, 66% hits;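 active means mean activation above the mean of solvent-only control wells plus 3 SD, cut at about 22% in these data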;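 further: counterscreen of GAA850 promoter hits where activity marks nonselective or luminescence artifacts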
GAA850 confirm: confirmation of GAA850 frataxin (FXN) promoter activators | AID 588351 | HEK293 lucGAA850 FXN promoter luciferase reporter, 24 h; 100% = activation by SAHA | shares compounds with GAA850 FXN act | 1,900 compounds, 86% hits | activation, % at 6 µM;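 active means mean activation above a set limit taken from the primary screen, cut at about 8% in these data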;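 further: 0% = DMSO wells and 100% = 10 µM SAHA wells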
The depositor's hits bear a star; ? = inconclusive; nt = no result shown. The list is not random: actives were taken first. Their share in the collection is about 3.4%.

SMILES	GAA850 FXN act	HSF1 inh	PG9 binder	AI-2 QS mod	HSP90 refold inh	SMARCA2 activ	GAA30 FXN cntr	GAA850 confirm
COC(=O)CN1C(c2ccc(Cl)cc2)=Nc2ccc(Cl)cc2C1c1ccccc1 (stereo not drawn)	13*	14	-1	27	2	0	14	11*
CCOC(=O)c1sc(Nc2ccccc2Cl)nc1C	9.9*	26	0	10	-1	3	103*	40*
COc1ccccc1-c1ccc2c(c1)C(C)(Cc1cccc(C#N)c1)C(=O)N2 (stereo not drawn)	11*	nt	2	nt	nt	-4	10	8.1*
Cc1[nH]c(=S)[nH]c(=O)c1Cc1c(O)ccc2ccccc12	0	nt	-2	nt	nt	-2	nt	nt
COc1cccc(NC(=O)Cn2cc(C(=O)C3CC3)c3ccccc32)c1	0	3	1	25	nt	-1	nt	nt
O=[N+]([O-])c1cncc2[nH]cnc12	nt	nt	nt	nt	nt	1	nt	nt
CCCCOC(=O)Nc1ccc(N2CCCCC2)cc1	8.1*	31	-1	-39	4	1	93*	31*
CC(C)(C)C(=O)c1c(N)[nH]c(C(=O)c2ccccc2)c1-c1ccc([N+](=O)[O-])cc1	nt	nt	-2	nt	nt	-1	nt	nt
C=C1c2cccc(O)c2C(=O)C2C(=O)[C@]3(O)C(=O)C(C(N)=O)C(=O)[C@@H](N(C)C)[C@@H]3[C@@H](O)[C@H]12 (stereo partly drawn)	18*	nt	0	nt	nt	-5	16	7
c1ccc2oc(-c3ccn[nH]3)cc2c1	8.0*	9	0	-10	0	4	122*	38*
COc1ccc(NC(=O)CSc2nc3ncccc3[nH]2)cc1OC	0	3	1	12	1	-4	nt	nt
CCOC(=O)/C(=N\Nc1ccc(OC)cc1)c1csc(Nc2ccccc2)n1	11*	20	-2	21	-4	7.8*	38*	25*
COC(=O)[C@]12C[C@H](CC(=O)NCCCN3CCCC3=O)C(=O)N(Cc3ccccc3)C1=C[C@H](COCc1ccccc1)O[C@@H]2C	nt	nt	nt	nt	nt	0	nt	nt
Nc1nc(NCc2ccccc2)nc(NCc2ccccc2)c1[N+](=O)[O-]	4	3	0	13	-1	-4	nt	nt
Fc1ccc(-c2cnn3c(-c4ccncc4)ccnc23)cc1	8.6*	9	-1	29	-3	5	96*	30*
Cc1[nH]c2ccccc2c1SCC(=O)N1CCCc2ccccc21	20*	-2	0	1	1	1	18	10*
C/C=C/c1ccc(OCCCCN(C)Cc2ccccc2)c(OC)c1	9.5*	-1	-1	5	-5	0	16	13*
COc1cc(/C=N/Nc2nc3ccccc3s2)ccc1OC(=O)c1ccccc1F	9.3*	66	-3	26	5	6	118*	41*
O=C(C[C@H]1CC[C@@H](NC(=O)Cc2cccnc2)[C@@H](CO)O1)NCc1ccc2c(c1)OCO2	nt	nt	-2	nt	nt	-2	nt	nt
N/C(=N\OC(=O)c1cccc2ccccc12)c1cccc([N+](=O)[O-])c1	0	-2	2	7	-3	-1	nt	nt
O=c1[nH]c(COc2ccccc2)nc2ccccc12	4	11	-1	10	-1	4	nt	nt
O=C(N/N=C/C(Br)=C/c1ccccc1)c1cc(-c2ccco2)[nH]n1	8.3*	125	-1	5	1	1	4	13*
CCS(=O)(=O)N1Cc2ccccc2CC1C(=O)NCC12CC3CC(CC(C3)C1)C2 (stereo not drawn)	7.7*	1	-4	28	5	5	13	8.3*
CC(C)Cc1ccc(C(C)C(N)=NCCc2ccccc2)cc1 (stereo not drawn)	11*	9	1	16	7	-4	-22	36*
Cn1c(/C=N/Nc2nc3ccccc3[nH]2)nc2ccccc21	8.5*	10	-1	29	9	5	-33	-10
SMILES	GAA850 FXN act	HSF1 inh	PG9 binder	AI-2 QS mod	HSP90 refold inh	SMARCA2 activ	GAA30 FXN cntr	GAA850 confirm
C=C1CCN([C@@H](Cc2ccccc2)C(=O)NCCC(C)C)S(=O)(=O)c2ccccc21	8.0*	7	1	22	nt	-1	12	6
C=CCn1c(N)c(C(=O)NCCC2=CCCCC2)sc1=S	7.6*	15	1	37	-6	0	92*	35*
O=C(NCc1cccs1)c1ccc(N2CCCCC2)nc1	7.7*	14	-2	34	6	5	86*	30*
CC1(C)C2CCC(C2)C1(C)NC(=O)CNCC1CCCCC1 (stereo not drawn)	10*	0	1	18	-1	-1	30*	14*
CN(C)S(=O)(=O)n1cc(/C=C(\NC(=O)c2ccccc2Cl)C(=O)N2CCCC2)c2ccccc21	8.8*	3	-1	13	-5	-1	15	11*
COc1ccc2nc(NC(=O)c3ccccc3C(=O)O)sc2c1	1	0	0	6	-2	3	nt	nt
CN1CCN(S(=O)(=O)c2ccc(Sc3nnnn3-c3ccccc3)c([N+](=O)[O-])c2)CC1	-10	-41	-2	38	0	1	nt	nt
COC1=C[C@H](C(=O)NCc2ccc(OC)cc2)C(C)C(c2ccccc2)CC1=O (stereo partly drawn)	nt	nt	nt	nt	nt	-1	nt	nt
c1ccc(COc2ccc(OCCCCN3CCCC3)cc2)cc1	7.6*	-8	0	14	2	19*	83*	33*
CC(=O)Nc1ccc(/C=C2\Sc3ccccc3C2=O)cc1	-1	10	-2	22	-1	-5	nt	nt
O=S1(=O)N[C@H](c2ccccc2)COc2cc(Br)ccc21	nt	nt	1	nt	nt	-6	nt	nt
COc1cc(C#Cc2ccc3cc(CCO)oc(=O)c3c2)cc(OC)c1	7.8*	nt	-2	nt	nt	4	106*	38*
O=S1(=O)N[C@@H](Cc2ccccc2)COc2cccc(N3CCCCC3)c21	nt	nt	1	nt	nt	-4	nt	nt
CC(NC(=O)CSC(=S)N(C)C)C12CC3CC(CC(C3)C1)C2 (stereo not drawn)	9.4*	nt	-3	nt	3	2	31*	14*
COc1cc2c(cc1N)-c1ccc(N)cc1C2=O	9.4*	nt	-40	nt	nt	2	118*	38*
COc1nc(N)nc(NC23CC4CC(CC(C4)C2)C3)n1	9.2*	8	-1	10	0	0	57*	20*
